Screening results as filed in PubChem BioAssay.
This is a sample that favours compounds with a hit; in the whole collection about 12% have one here.
G9a inh: G9a (human) methyltransferase inhibition; Q96KQ7; G9a H3K9 monomethylation, AlphaScreen, 2 h; Potency, µM (highest dose often 102 µM), most hits filed as inhibitors; 350,000 compounds, 8.8% hits; AID 504332; further: nearly all actives have a fitted effect of over 75% in size
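Chemiluminescent proximity detection of H3K9 monomethylation, read after 10 min bead incubation in the dark. Reaction: 20 nM G9a, 500 nM biotin-H3K9 peptide, 20 uM SAM cofactor, 2 h, room temperature, following 15 min enzyme-compound preincubation.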
L3MBTL1 block: L3MBTL1 (human) inhibition; Q9Y468; AlphaScreen L3MBTL1–H3K9me1 peptide binding; Potency, µM (top dose mostly 57.1 µM), actives largely listed as inhibitors; 230,000 compounds, 0.66% hits; further: nearly all actives have a fitted effect of over 60% in size
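AlphaScreen assay: L3MBTL1 (50 nM final) was preincubated 30 min at room temperature with biotinylated H3(1-15)K9me1 peptide (75 nM final), then 30 min with library compounds; streptavidin donor and nickel chelate acceptor beads (10 ug/mL final) added, 30 min dark.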
Sfp PPTase inh: Sfp phosphopantetheinyl transferase inhibition; Biochemical Sfp PPTase activity, qHTS; Q9F4F7; 310,000 compounds, 3.5% hits; Potency, µM, hits mostly inhibitors; AID 1490;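 further: the enzyme is Sfp with the accession as filed and its product quenches rhodamine fluorescence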
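Fluorescence-quenching assay: 15 nM Sfp-PPTase preincubated 15 min at room temperature with compound, then 5 uM rhodamine-CoA and 12.5 uM BHQ-2-labelled YbbR peptide added. Fluorescence (ex 525/em 598 nm) read at start and after 30 min; difference gives rate.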
JMJD2A Tudor: blocks the human JMJD2A Tudor domain. O75164. AlphaScreen JMJD2A-Tudor / H3K4me3 peptide binding. Potency, µM (highest dose often 114 µM), usual class: inhibitors. 390,000 compounds, 4.4% hits. AID 504339; further: nearly all actives have a fitted effect of over 50% in size
HP1b binding inh: blocks HP1-beta chromodomain binding to methylated histone tails. P83916. AlphaScreen HP1-beta / biotin-H3K9me3 peptide binding. Potency, µM (titrated, usually from 114 µM), hits mostly inhibitors. 390,000 compounds, 0.56% hits. AID 540317; further: nearly all actives have a fitted effect of over 70% in size
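HP1-beta protein (50 nM final) preincubated 30 min at room temperature with biotinylated H3(1-18)K9me3 peptide (50 nM) in PBS pH 7.4, 0.01% Tween-20, then compound added for 30 min. AlphaScreen streptavidin donor/nickel chelate acceptor beads (10 ug/mL final), 30 min dark, luminescence read.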
BAZ2B block: blocks human BAZ2B; 360,000 compounds, 4.4% hits; AlphaScreen BAZ2B-H3K14Ac peptide displacement; Q9UIF8; Potency, µM (titrated, usually from 114 µM), hits mostly inhibitors; further: nearly all actives have a fitted effect of over 60% in size
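BAZ2B 50 nM plus b-H3(5-23)K14Ac 50 nM, PBS pH 7.4/0.01% Tween-20, 30 min RT; compound added (max 110 uM), 30 min RT; streptavidin donor/Ni-chelate acceptor beads 10 ug/mL final, 20 min dark; AlphaScreen read.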
Hits are given with their value; n = inactive; u = inconclusive; x = no result shown; [ ] = remark or other dose. The call rests on the fitted dose curve; in most records, active means well fitted curve in the direction sought with a large enough effect; inconclusive means small, poorly fitted or top-dose-only effect, or another doubt; inactive means no such curve, though single readings can be large; an effect the other way counts as inactive or inconclusive.

SMILES | G9a inh | L3MBTL1 block | Sfp PPTase inh | JMJD2A Tudor | HP1b binding inh | BAZ2B block
CC1=C(C(=O)Nc2ccc(C)cc2Cl)C2(CCCCC2)OC1=O | n | x | x | n | n | n
CCOC(=O)CCc1c(C)c(C#N)c2nc3ccccc3n2c1-n1cnc2ccccc21 | n | x | n | n | n | n
CC[C@](C)(CN(C)C)OC(=O)c1ccccc1 | u | x | n | x | x | x
Fc1ccc([C@H]2CCNC[C@H]2COc2ccc3c(c2)OCO3)cc1 | x | x | n | x | x | x
C/C(=N\N=C(N)N)c1ccc(Cl)c(Cl)c1 | 50µM | n | n | n | n | n
Cc1occc1-c1nnc(SCc2cc(=O)n3cc(Br)ccc3n2)n1C | n | n | n | u | n | 56µM
C=CC(=O)Nc1sc2c(c1C(N)=O)CCCC2 | n[2.33 µM] | n | x | n | n | n
COc1ccc(NS(=O)(=O)c2cc(NC(=O)c3cccnc3Cl)ccc2N2CCCC2)cc1 | 44.7µM | n | n | u | n | n
COCCCN1C(=O)C2C(C(=O)Nc3cc(C)cc(C)c3)C3C=CC2(O3)C1C(=O)NC1CCCCC1 (stereo unspecified) | 89µM | x | 40µM | n | n | n
CCOC(=O)c1cc(-c2ccccc2)n(CCC(=O)N2CCN(c3ccc(OC)cc3)CC2)c1C | u | u | n | u | u | 25.1µM
S=c1[nH]nc(-c2ccco2)n1/N=C/C=C/c1ccccc1 | 0.71µM | n | n | 20µM | n | n
O=C(CNCc1ccccn1)Nc1cc(S(=O)(=O)N2CCCCC2)ccc1Cl | n | x | n | 79µM | n | x
CCOc1ccccc1OCCOCCOc1ccccc1[N+](=O)[O-] | n | n | n | n | n | n
Cc1c(C(=O)Oc2cc(N)n(S(C)(=O)=O)n2)cccc1[N+](=O)[O-] | 15.8µM | x | n | n | n | u
O=C(Nc1ccccc1)C1CCN(S(=O)(=O)c2cccs2)CC1 | n | n | x | n | n | n
Cc1ccc(CSc2nnc(-c3ccncc3)n2C)cc1 | n | x | n | 89.1µM | n | u
C=C(C)C(O)CC/C(C)=C/Cc1c(O)ccc(C(=O)/C=C/c2ccc(O)cc2)c1O (stereo unspecified) | x | n | x | u | n | x
CCOC(=O)Cc1ccc(NC(=O)Nc2cc3c(cc2N2CCCCC2)n(C)c(=O)n3C)cc1 | n | x | x | n | n | n
CC1=CC(C)(C)N2C(=O)C(=O)c3cc(OC(=O)c4ccco4)cc1c32 | 35.5µM | n | n | 35.5µM | 31.6µM | 35.5µM
COc1ccc(C2CC(=O)Oc3ccc(O)cc32)cc1 (stereo unspecified) | 35µM | x | u | x | x | x
O=C(CSc1nc2ncccc2o1)Nc1cccc(C(F)(F)F)c1 | n | x | x | n | n | n
CCOC(=O)c1[nH]c2c(c1-c1ccc(OC)cc1)C(=O)CC(c1ccc(OC)c(OC)c1)C2 (stereo unspecified) | 50.1µM | n | n | n | n | u
Cc1nn(CC(=O)NCc2ccc(N(C)C)cc2)c(=O)c2c(C)n(-c3ccc(Cl)cc3)nc12 | n | x | x | n | n | n
COC(=O)C/C=C/C(C)C(OCc1cccc(Br)c1)C(C)C(OC)C1CCCCC1 (stereo unspecified) | x | x | n | x | x | x
O=C(O)c1ccc(S(=O)(=O)c2ccc3c(c2)C(=O)N(NC(=O)c2ccc(O)cc2)C3=O)cc1 | n | n | n | n[11.4 µM] | n | u
Cc1occc1-c1nnc(SCC(=O)Nc2ccccc2)n1C | n[12.7 µM] | n | n | n | n | n
COc1cc(-c2ccc3ncnc(NCc4ccc(C)o4)c3c2)cc(OC)c1OC | x | x | x | 50.1µM | x | x
c1ccc(N2CCN(c3nc(NCc4ccco4)c4ccccc4n3)CC2)cc1 | 45µM | n | 32µM | 50µM | n | 45µM
Cc1cccn2c(=O)c3cc(C(=O)NCc4ccco4)c(=N)n(C(C)C)c3nc12 | n | n[11.4 µM] | n | n | n | n
O=[N+]([O-])c1cccc(NC(=S)NCc2ccncc2)c1 | 35µM | n | 13µM | n | n | n
